# Bioassay records (PubChem)
# An excerpt weighted towards active compounds, which were near 2.6% of everything screened.
# Cruzain Triton – inhibitors of Trypanosoma cruzi cruzain with detergent. P25779. purified cruzain, Z-FR-AMC fluorescence, 0.01% Triton. Potency, µM, hits mostly inhibitors. hit rate 0.43% among 200,000; also: nearly all actives have a fitted effect of over 40% in size
# Target sequence (P25779 123-467 limits assumed): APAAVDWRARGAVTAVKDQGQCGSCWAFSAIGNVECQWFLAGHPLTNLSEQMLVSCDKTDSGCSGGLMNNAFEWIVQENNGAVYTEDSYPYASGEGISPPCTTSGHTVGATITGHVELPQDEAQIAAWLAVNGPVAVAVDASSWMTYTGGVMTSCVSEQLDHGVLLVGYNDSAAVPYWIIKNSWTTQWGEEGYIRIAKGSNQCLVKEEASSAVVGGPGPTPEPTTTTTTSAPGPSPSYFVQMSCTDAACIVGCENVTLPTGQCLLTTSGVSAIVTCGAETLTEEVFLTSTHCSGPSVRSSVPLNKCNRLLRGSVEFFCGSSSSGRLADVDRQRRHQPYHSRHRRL
#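 Detergent-containing arm of a paired screen for aggregation-based inhibition: 0.01% Triton X-100 present. Cruzain at 1.5 nM cleaved 2 uM Z-FR-AMC at pH 5.5 with 5 mM DTT; AMC fluorescence gain over 60 s measured activity.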
# Cruzain inh noDet – blocks cruzain activity in detergent-free assay. P25779. Potency, µM, actives largely listed as inhibitors. hit rate 2.3% among 200,000. purified cruzain, Z-FR-AMC fluorescence, no detergent; also: nearly all actives have a fitted effect of over 40% in size
#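 Purified cruzain at 1.5 nM, pre-incubated 15 min with compound at room temperature in 100 mM sodium acetate pH 5.5, 5 mM DTT, 0.00005% Triton X-100. Reaction started with 2 uM Z-FR-AMC; AMC fluorescence increase over 60 s gives rate.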
# A number is an active result; i = inactive; ? = inconclusive; ! = not active in a repeat. Calls follow the shape of the dose curve; as a rule, active = well fitted curve in the direction sought with a large enough effect; inconclusive = small, poorly fitted or top-dose-only effect, or another doubt; inactive = no such curve, though single readings can be large; an effect the other way counts as inactive or inconclusive.
SMILES,Cruzain Triton,Cruzain inh noDet
CCOc1ccc(C2C(=O)N(C3CCCCCC3)CC(=O)N2CCc2ccc(OC)c(OC)c2)cc1OC (configuration not stated),i,?
Cc1cc(=O)oc2c(N)c(O)ccc12,i,i
CCOc1ccc(-c2nnc(SCC(=O)Nc3ccc(C)cc3C)o2)cc1,i,i
COc1c(C)cccc1C(=O)NC(=S)Nc1ccc2c(c1)Cc1ccccc1-2,i,20µM
[N-]=[N+]=NC[C@@H]1O[C@@H](n2cnc3c(N)ncnc32)[C@@H]2O[C@@H]21,i,i
O=C(CN1CCOCC1)N/N=C/c1cc2ccccc2nc1Cl,i,i
CCCOCC(C)O (configuration not stated),i,i
COc1cc2c(cc1NC(=O)C(C)Oc1ccc(Cl)cc1Cl)oc1ccccc12 (configuration not stated),i,?
Cc1cccnc1Nc1nc(-c2ccc(O)cc2)cs1,i,i
O=[N+]([O-])c1cc(S(=O)(=O)c2ccc(N3CCCCC3)c([N+](=O)[O-])c2)ccc1N1CCCCC1,i,7.9µM
Clc1ss/c(=N\c2ccccn2)c1Cl,i,25µM
NC(=O)c1c(N)sc2c1CCCCC2,i,25.1µM
CCc1cccc(N2C(=O)CS(=O)(=O)C23C(=O)N(Cc2ccc(F)cc2)c2ccc(C)cc23)c1 (configuration not stated),i,?
CCOC(=O)c1cc(S(=O)(=O)NCc2cccc(Cl)c2)[nH]n1,i,i
CCOC(=O)c1c(-c2ccccc2)oc2ccc(OCc3ccc(C)cc3)cc12,i,i
CN(C)c1ccc(/C=C/C(O)=C2/C(=O)N(C)C3(C)CC2c2ccccc2O3)cc1 (configuration not stated),i,20µM
Cc1nn(C(=O)c2cccc(F)c2)c(C)c1S(=O)(=O)N1CCOCC1,i,i
N#C/C(=C\c1ccc(OC(=O)c2ccc(Br)s2)cc1)c1nc2ccccc2[nH]1,i,5µM
Cc1cc2cc(CNC(=O)c3cc4ccccc4o3)ccc2n1C,i,25µM
CC(NC(=O)CSc1nc2c(c(C(F)(F)F)n1)CCc1ccccc1-2)c1ccccc1 (configuration not stated),i,i
COc1ccc(S(=O)(=O)n2nc(OC(=O)c3ccco3)cc2N)cc1,13µM,20µM
Cc1ccc(-n2nc(C)c3c(C)c(CCC(=O)NCc4ccc(Cl)cc4)c(C)nc32)cc1,i,i
O=C(Nc1ccc(Cl)cc1)Nc1nnc(CSCc2ccc(Cl)cc2)s1,i,5µM
N=C(N)SCc1nc2ccccc2c(=O)n1-c1ccccc1,i,25µM!
Cc1ccc(-c2[nH]nc(N)c2N=Nc2cccc(Cl)c2C)cc1,i,?
SMILES,Cruzain Triton,Cruzain inh noDet
O=C(COC(=O)c1cc(-c2ccc(Cl)s2)nc2ccccc12)NCc1ccco1,20µM,i
CN(C)CCCO[C@H]1[C@@H]2OC(C)(C)O[C@@H]2O[C@@H]1[C@H](O)CO,i,i
O=C(CS(=O)(=O)c1cccc2nsnc12)Nc1cc(F)ccc1F,i,i
Cc1ccc(CN(Cc2ccco2)C(=O)c2oc3ccc(C)cc3c2C)cc1,i,?
Cc1cccc(N=Nc2c(N)n[nH]c2-c2ccc(Cl)cc2)c1,i,25.1µM
Cc1cccc(N2CCn3c2nc2c3c(=O)n(CCCc3ccccc3)c(=O)n2C)c1,i,i
COc1ccc(/C=C\c2onc(C)c2S(=O)(=O)N2CCC(C(=O)Nc3cccc(Cl)c3)CC2)cc1,i,7.9µM
O=C(N=Nc1c(O)n(Cc2ccccc2)c2ccccc12)c1ccc(O)cc1,i,?
Cc1nn(-c2ccccc2)c(OC(=O)C(C)(C)C)c1Sc1ccccc1,i,i
CC[n+]1c(/C=C/N(C)c2ccccc2)sc2ccc(Cl)cc21,i,i
COc1ccc2c(-c3cc4ccc(OCc5ccc(F)cc5)cc4oc3=O)cc(=O)oc2c1,i,10µM
COC(=O)c1ccccc1NC(=O)Cc1noc2ccc(C)cc12,i,i
CCOc1ccc(OCC)c(NC(=O)c2cnn(-c3ccc(F)cc3)c2-n2cccc2)c1,i,?
COc1ccc(N/C(N)=N/c2nc(CSc3ccc(Cl)cc3)cc(=O)[nH]2)cc1,i,i
